In PubChem BioAssay AID1063 (University of Pittsburgh Molecular Library Screening Center, 2008):
In all, about 200,000 compounds went through this assay and about 18,000 (9%) were called active. What follows is part of a selection rich in actives, with near analogues and random picks from the rest. Unmarked numbers belong to inactive results. Cut-off read from the data, not from the text of the source: active = inhibition above about 50%; inactive = the rest.

Experiment: Leishmania major promastigote growth inhibition, primary screen (AID 1063);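 note: promastigotes grown with compound for 44 hours at 28 °C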
Conditions: Leishmania major promastigotes, resazurin fluorescence viability; at 10 µM; hits give high values

Compound | inhibition
COC(=O)c1ccc(NC(=S)NN2CCOCC2)cc1 | -9.83%
Cc1cc(=O)oc2c1c(C)nn2-c1ccc(Cl)cc1 | -5.67%
COC(=O)CN1C(=S)N(c2ccccc2)C(=O)C1CC(=O)Nc1ccc(Cl)cc1 (stereo not drawn) | 50.4% (active)
COCCOC(=O)C1=C(C)N=c2s/c(=C\c3cccs3)c(=O)n2C1c1cccs1 (stereo not drawn) | 7.92%
O=C(Nc1c2c(nc3ccccc13)CCCC2)c1ccccc1Br | 6.31%
O=C(Nc1ccccc1)c1ccc2c(c1)OCO2 | -3.43%
Cc1cc(C)c2nc(SCCC#N)nc(C)c2c1 | 5.11%
O=C(CCC(=O)N1CCCC1)Nc1ccc([N+](=O)[O-])cc1 | -1.46%
Cc1nn(-c2ccccc2)c(-n2cccc2)c1C(=O)O | -0.36%
COc1ccc(CNC(=O)CCCn2nc(C)c([N+](=O)[O-])c2C)cc1 | -8.33%
COc1cccc(-n2nc(C(=O)N3CCN(Cc4ccccc4)CC3)c3ccccc3c2=O)c1 | -6.17%
CSCC(=O)N1CCCC(C(=O)c2cc(F)ccc2F)C1 (stereo not drawn) | -4.01%
C=CCC(CC=C)(C(N)=O)c1ccccc1 | 2.87%
O=C(N/N=C/c1ccc(Cl)cc1)c1nc2ccc([N+](=O)[O-])cc2c(=O)[nH]1 | 13.4%
O=C(/C=C/c1ccc(Cl)cc1)Nc1ccc(S(=O)(=O)Nc2ncccn2)cc1 | 63.3% (active)
O=C(Nc1nnc(C2CC2)s1)C1=NN(C2CCS(=O)(=O)C2)C(=O)CC1 (stereo not drawn) | -3.9%
COc1ccc(OC)c(NC(=O)CSc2nc3cccnc3n2C)c1 | -3.05%
CC1CCN(c2ccc(C(=O)NCc3ccc4c(c3)OCO4)cc2[N+](=O)[O-])CC1 | 1.95%
COc1ccc(/C=N/S(=O)(=O)c2ccccc2)cc1OC | 0.14%
Cc1cc(C)n(-c2nc(SCC(=O)N3CCCC3)c3c4c(sc3n2)CCCC4)n1 | 63.1% (active)
Cc1ccc(Nc2ccc(C(N)=O)cc2[N+](=O)[O-])cc1 | -4.3%
CN(C)Cc1ccccc1C1(O)c2ccccc2CSc2ccccc21 (stereo not drawn) | 77.4% (active)
CC(C)CC(=O)N/C(N)=N/c1nc2ccccc2s1 | 95.3% (active)
CC(C)(CNC(=O)c1ccc(Cl)c(S(=O)(=O)N2CCc3ccccc3C2)c1)N1CCOCC1 | 50.3% (active)

Compound | inhibition
COCCNCCOCCOc1cccc(OC)c1 | 1.86%
COc1ccc(N=C2SC(C(=O)Nc3ccc(F)cc3)CC(=O)N2C)cc1 (stereo not drawn) | 20.6%
O=[N+]([O-])c1c(NCCO)cc(Sc2nc3ccccc3s2)c2nonc12 | 61.2% (active)
S=C(c1ccc(-c2ccccc2)o1)N1CCCCC1 | 12.2%
Cn1cc(/C=C/C(=O)N2CCCC(C(=O)c3ccc(C(F)(F)F)cc3)C2)cn1 (stereo not drawn) | -7.13%
CSc1cc(C)[nH]c(=O)n1 | -7.37%
N/C(=N\OC(=O)CCC1CCCCC1)c1ccccn1 | -4.7%
C=CCn1c(COc2ccc(F)cc2)nnc1SCC(=O)Nc1cccc(S(N)(=O)=O)c1 | 1.1%
Cc1cc(CNC(=O)c2cccc([N+](=O)[O-])c2)c2ccccc2n1 | 9.74%
O=C(CN1CCN(C/C=C/c2ccccc2)CC1)Nc1ccc(F)cc1F | 77.3% (active)
COc1ccc2c(c1)C=CC1(O2)N(CCO)c2ccccc2C1(C)C (stereo not drawn) | 99.2% (active)
O=C(CSc1nc2ccccc2[nH]1)c1cccs1 | 8.11%
Cc1nc(CN2CCN(C(=O)CCc3nnc(Cc4c[nH]c5ccccc45)o3)CC2)cs1 | 0.41%
O=C(N/N=C/c1ccc([N+](=O)[O-])cc1)c1c[nH]c2ccccc12 | 2.8%
O=C(NCCCN1CCOCC1)c1ccccc1NS(=O)(=O)c1ccc(Br)cc1 | -7.24%
COc1ccc(/C=C/C(=O)OCC(=O)Nc2cccc(Oc3ccccc3)c2)c(OC)c1 | -2.55%
C=CCN(c1ccc(C(=O)Nc2cc(C)cc(C)c2)cc1)S(C)(=O)=O | 76% (active)
CCn1c(CNS(=O)(=O)c2ccc(Cl)cc2)n[nH]c1=S | -0.27%
Cc1ccc(NC(=O)O/N=C/c2cccc([N+](=O)[O-])c2)cc1 | -3.19%
CC(C)(C)C1CCC(C(=O)Nc2cccnc2)CC1 (stereo not drawn) | -5.65%
COCC(C)NC(=O)COc1nncc2ccccc12 (stereo not drawn) | 4.91%
N#C/C(C(=S)Nc1ccccc1)=C1/NN=C(N2CCOCC2)N1c1ccccc1 | 4.1%
COc1ccc(CCNC(=O)c2cc3sccc3n2C)cc1OC | 7.15%
Cc1cc2c(cc1C)[n+](C)cn2CC(O)COCC1CC=CCC1 (stereo not drawn) | -1.67%

Compound | inhibition
COc1cc(C(=O)N2C(=O)c3cccc(N)c3C2=O)cc(OC)c1OC | -3.21%
CCOc1ccc(-c2n[nH]c(=S)n2/N=C/c2cc3c(cc2[N+](=O)[O-])OCO3)cc1 | 52.8% (active)
CCCC(O)(c1ccc(OC)cc1)C(CN(C)C)c1ccccc1 (stereo not drawn) | -1.91%
Cc1cccc(OCC(O)Cn2c(=N)n(CCN3CCOCC3)c3ccccc32)c1 (stereo not drawn) | 10.1%
O=C(CN1C(=O)C2C3C=CC(C3)C2C1=O)NCCc1ccccc1Cl (stereo not drawn) | 0.65%
O=S(=O)(c1ccc2c(c1)OCCO2)N1CCc2ccccc21 | -6.88%
CC(C)c1nc(CNC(=O)CC2C(=O)NCCN2Cc2ccoc2)cs1 (stereo not drawn) | -2.52%
O=C(Nc1ccccc1)N(Cc1cccnc1)Cc1ccco1 | 4.43%
Cc1ccccc1OCc1nnc(SCC(=O)N2c3ccccc3Sc3ccc(Cl)cc32)o1 | 11.3%
COc1ccc(N2CCN(C(=O)CNS(=O)(=O)c3ccc(C)c(C)c3)CC2)cc1 | 6.23%
CCc1ccc(-n2c(SCc3cc(=O)n4cc(Br)ccc4n3)nc3[nH]ncc3c2=O)cc1 | 56.9% (active)
C=CCn1c(=N)n(CC(O)COc2ccc(OC)cc2)c2ccccc21 (stereo not drawn) | 34.9%
CC1(C)CC(=O)C(C2c3ccccc3S(=O)(=O)c3ccccc32)C(=O)C1 | -3.12%
Cc1ccccc1NC(=O)CN1C(=O)N/C(=C\c2cccn2-c2cccc(C(=O)O)c2)C1=O | -4.64%
CS(=O)(=O)N(CC(=O)Nc1ccc(Cl)c(Cl)c1)C1CCCCC1 | 15.8%
Cc1ccc(S(=O)(=O)N(C)C)cc1NC(=O)c1ccccc1Br | -1.67%
CCOC(=O)CCCNC(=O)COC(=O)/C=C/c1ccc2c(c1)OCO2 | -1.67%
Cc1ccc(S(=O)(=O)c2ccc(Oc3ccccc3)cc2)cc1 | -3.38%
Cc1ccc(NC(=S)NCc2ccccc2Cl)c(C)c1 | 22.1%
COc1ccc(Cl)cc1NC(=O)C(C)N1CCc2ccccc21 (stereo not drawn) | 16.9%
S=C(NCC1COc2ccccc2O1)Nc1ccc(Br)cc1 (stereo not drawn) | -3.43%
COc1ccc(C(=O)CSc2nc(C)cc(C)n2)cc1[N+](=O)[O-] | 16%
Cc1cc(OCCCN2CCN(Cc3ccccc3)CC2)ccc1[N+](=O)[O-] | 94.3% (active)
O=C(c1cncc(Br)c1)N1CCN(c2ccc([N+](=O)[O-])cc2)CC1 | 57.2% (active)

Compound | inhibition
Cc1cc(-c2ccc(/C=N/n3cnnc3)o2)c([N+](=O)[O-])cc1C | 2.14%
CC(=O)Nc1ccc(S(=O)(=O)Oc2ccc(/C=N/N=C3/NC(=O)C(CC(=O)O)S3)cc2)cc1 (stereo not drawn) | -13.1%
CN(C)c1ccc(/C=N/Nc2cc(N3CCOCC3)nc(N3CCOCC3)n2)cc1 | -7.95%
CCn1cc(C(=O)Nc2cc(C)ccc2C)c(=O)c2ccc(C)nc21 | 1.39%
Cc1ccc(C2CC(c3cccc(Br)c3)n3nc(N)nc3N2)cc1 (stereo not drawn) | 89.8% (active)
Cn1nnnc1SCC(=O)NNC(=O)c1ccc(Br)cc1 | -7.24%
CCc1ccc(NC(=O)Cn2nc(C)c([N+](=O)[O-])c2C)cc1 | 6.59%
CC1CC1C(=O)OCC(=O)c1c(N)n(C)c(=O)n(C)c1=O (stereo not drawn) | -4.6%
CCCCN(C(=O)c1ccc(OC(F)(F)F)cc1)c1c(N)n(CCC)c(=O)[nH]c1=O | -4.12%
CC(C)c1nc2sc3c(c2c(=O)n1N)CC(C)(C)OC3 | -0.56%
CCN(CC)S(=O)(=O)c1ccc(N(C)Cc2cccc(OC)c2OC)nc1 | 8.96%
c1ccc2[nH]c(-c3nc4ccccc4[nH]3)nc2c1 | 33.9%
CC(=O)Oc1ccc(C(=O)Nc2nccs2)cc1 | -7.34%
O=C(O)CCc1nc2cc(Cl)ccc2n(Cc2ccccc2)c1=O | -0.11%
Cc1ccc(C(=O)OCc2nc(N)nc(Nc3ccccc3C)n2)cc1 | 53.7% (active)
Cc1cc(C(=O)N/N=C/c2ccc(N3CCOCC3)cc2)c(C)o1 | 7.7%
CN(Cc1ccccc1)c1nc2c(c(=O)[nH]c(=O)n2C)n1CCSc1nc2ccccc2[nH]1 | 95% (active)
O=C1OC(/C=C/c2ccccc2)=NC/1=C/c1ccco1 | -4.68%
CCOC(=O)C1(S(=O)(=O)c2ccc(Cl)cc2)CCN(Cc2ccccc2)CC1 | 29.3%
COc1ccc(C(c2nnnn2C2CCCCC2)N2CCN(c3ccccc3F)CC2)cc1 (stereo not drawn) | 96.8% (active)
CC(C)OC(=O)CN1C(=O)c2ccccc2C1=O | 14.7%
